Active and inactive are the calls of the source. The calls were made as follows: active = hit-call score of the fitted dose curve at least 0.9, where 1 is the maximum; inactive = score below 0.9.
Legend:
Conditions in all cases: mRNA level, 48 h; actives raise or lower the signal
HGF (gene 3082) = assay: LTEA_HepaRG_HGF: Life Technologies and Expression Analysis (LTEA) Assay for Hepatocyte Growth Facto (HGF) using HepaRG (AID 2283505)
In short: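 Differentiated human HepaRG cells in serum-free induction medium were exposed in duplicate for 48 h to eight concentrations (top 100 uM, half-log steps, 0.5% DMSO). HGF mRNA was quantified by qRT-PCR, normalized to ACTB, GAPDH and POLR2A.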

[1] = read-out: Insulin Like Growth Factor 1 (IGF1), IGF1 (gene 3479); assay: LTEA_HepaRG_IGF1: Life Technologies and Expression Analysis (LTEA) Assay for Insulin Like Growth Factor 1 (IGF1) using HepaRG (AID 2283506)
In short: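 HepaRG, plated 48 h, then switched to serum-free induction media; test chemical 8-pt half-log from 100 uM (0.5% DMSO), duplicate, 48 h. Lysis in RLT, TaqMan qRT-PCR, norm. ACTB/GAPDH/POLR2A. Bidirectional fit vs DMSO.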

[2] = read-out: Intercellular Adhesion Molecule 1 (ICAM1), ICAM1 (gene 3383); assay: LTEA_HepaRG_ICAM1: Life Technologies and Expression Analysis (LTEA) Assay for Intercellular Adhesion Molecule 1 (ICAM1) using HepaRG (AID 2283507)
In short: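 Differentiated HepaRG cells in serum-free induction medium were exposed in duplicate for 48 h to eight half-log concentrations up to 100 uM in 0.5% DMSO. Transcript levels were measured by qRT-PCR normalized to ACTB, GAPDH and POLR2A; bidirectional fits relative to DMSO.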

[3] = read-out: Insulin-like growth factor-binding protein 1 (IGFBP1), IGFBP1 (gene 3484); assay: LTEA_HepaRG_IGFBP1: Life Technologies and Expression Analysis (LTEA) Assay for Insulin-like growth factor-binding protein 1 (IGFBP1) using HepaRG (AID 2283508)
In short: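 Differentiated human HepaRG cells in serum-free induction medium were exposed in duplicate for 48 h to eight concentrations, top 100 uM with half-log dilutions, in 0.5% DMSO. Transcript levels came from qRT-PCR normalised to ACTB, GAPDH and POLR2A, fitted bidirectionally against DMSO.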

[4] = read-out: Interleukin 6 (IL6), IL6 (gene 3569); assay: LTEA_HepaRG_IL6: Life Technologies and Expression Analysis (LTEA) Assay for Interleukin 6 (IL6) using HepaRG (AID 2283509)
In short: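 HepaRG, ~100,000 cells/well, 48 h pre-culture; serum-free induction medium; cmpd 8-pt half-log from 100 uM, 0.5% DMSO, duplicate, 48 h. Lysis in RLT, TaqMan qRT-PCR; gain or loss vs DMSO.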

[5] = read-out: Interleukin 6 Receptor (IL6R), IL6R (gene 3570); assay: LTEA_HepaRG_IL6R: Life Technologies and Expression Analysis (LTEA) Assay for Interleukin 6 Receptor (IL6R) using HepaRG (AID 2283510);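 as to AC50: TaqMan qRT-PCR signal normalized to ACTB GAPDH and POLR2A housekeeping genes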
In short: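 Readout is IL6R transcript level by TaqMan qRT-PCR, normalized to three housekeeping genes and fitted bidirectionally against 0.5% DMSO controls. Human HepaRG cells received chemicals for 48 h in serum-free induction medium, highest concentration 100 uM.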

[6] = read-out: Potassium channel subfamily K member 1 (KCNK1), KCNK1 (gene 3775); assay: LTEA_HepaRG_KCNK1: Life Technologies and Expression Analysis (LTEA) Assay for Potassium channel subfamily K member 1 (KCNK1) using HepaRG (AID 2283511)
In short: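 Gain or loss of KCNK1 mRNA is the read-out, quantified by qRT-PCR against three housekeeping genes after 48 h chemical treatment of human HepaRG liver cells. Concentrations ran from 100 uM downward in half-log steps, vehicle 0.5% DMSO.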

[7] = read-out: Keratin 19 (KRT19), KRT19 (gene 3880); assay: LTEA_HepaRG_KRT19: Life Technologies and Expression Analysis (LTEA) Assay for Keratin 19 (KRT19) using HepaRG (AID 2283512)
In short: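 Differentiated human HepaRG cells, plated 48 h, were exposed in duplicate for 48 h in serum-free induction medium to eight half-log concentrations up to 100 uM in 0.5% DMSO. KRT19 mRNA was quantified by qRT-PCR, normalized to ACTB, GAPDH and POLR2A, and fitted bidirectionally versus DMSO.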

[8] = read-out: JUN Transcription Factor, JUN (gene 3725); assay: LTEA_HepaRG_JUN: Life Technologies and Expression Analysis (LTEA) Assay for JUN Transcription Factor using HepaRG (AID 2283513)
In short: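 Cells plated 48 h, medium switched to serum-free induction medium, then dosed 48 h (100 uM top, half-log dilutions, 0.5% DMSO). RNA isolated; JUN measured by qRT-PCR against three housekeeping genes; gain or loss fitted relative to DMSO.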

[9] = read-out: Lipase C (LIPC), LIPC (gene 3990); assay: LTEA_HepaRG_LIPC: Life Technologies and Expression Analysis (LTEA) Assay for Lipase C (LIPC) using HepaRG (AID 2283514)
In short: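 Read-out is LIPC transcript level by TaqMan qRT-PCR, normalized to three housekeeping genes, after 48 h chemical treatment of human HepaRG liver cells. Curves span eight concentrations topping at 100 uM; activity in either direction scored relative to 0.5% DMSO.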

Measured: AC50

NS(=O)(=O)C(F)(F)C(F)(F)C(F)(F)C(F)(F)C(F)(F)C(F)(F)C(F)(F)C(F)(F)F
inactive: [2] | [6]
active: HGF (gene 3082) 12.9 µM | [1] 22.3 µM | [3] 21.6 µM | [4] 38.9 µM | [5] 30.2 µM | [7] 23.4 µM | [8] 37.2 µM | [9] 15.8 µM

CCCN(CCC)N=O
inactive: HGF (gene 3082) | [1] | [2] | [3] | [4] | [5] | [6] | [8] | [9]

Cc1cccc(C)c1N
inactive: HGF (gene 3082) | [1] | [2] | [3] | [5] | [6] | [8] | [9]

Oc1ccc(Cl)cc1Cl
inactive: HGF (gene 3082) | [1] | [2] | [3] | [5] | [6] | [8] | [9]

Nc1ccc(-c2ccc(N)cc2)cc1
inactive: HGF (gene 3082) | [1] | [2] | [3] | [5] | [6] | [7] | [8] | [9]

CC#Cc1cc(C)nc(Nc2ccccc2)n1
inactive: [2] | [5] | [6] | [8]
active: HGF (gene 3082) 50 µM | [1] 33.1 µM | [3] 21.9 µM | [9] 15.3 µM

O=C(O)C(F)(F)C(F)(F)C(F)(F)C(F)(F)C(F)(F)F
inactive: HGF (gene 3082) | [1] | [2] | [3] | [5] | [6] | [8] | [9]

COc1ccc(O)c(C(C)(C)C)c1
inactive: HGF (gene 3082) | [1] | [2] | [3] | [5] | [6] | [8] | [9]

Cc1cccc([N+](=O)[O-])c1
inactive: HGF (gene 3082) | [1] | [2] | [3] | [5] | [6] | [8] | [9]

CC(c1ccc(O)cc1)(c1ccc(O)cc1)c1ccc(O)cc1
inactive: [6] | [9]
active: HGF (gene 3082) 25.1 µM | [1] 92 µM | [2] 33.4 µM | [3] 18.8 µM | [5] 72.7 µM | [8] 82.9 µM

ClC1=C(Cl)[C@]2(Cl)[C@@H]3[C@@H]4C[C@@H]([C@H]5O[C@@H]45)[C@@H]3[C@@]1(Cl)C2(Cl)Cl
active: [1] 9.92 µM | [2] 9.92 µM | [5] 0.00506 µM
inactive: HGF (gene 3082) | [3] | [6] | [8] | [9]

O=C(N[C@H]1CN2CCC1CC2)c1cc2ccoc2cn1
inactive: HGF (gene 3082) | [1] | [2] | [3] | [5] | [6] | [8] | [9]

Oc1ccc(C(c2ccc(O)cc2)(C(F)(F)F)C(F)(F)F)cc1
active: [3] 75.9 µM | [5] 89.2 µM | [8] 92.4 µM
inactive: HGF (gene 3082) | [1] | [2] | [6] | [9]

CCC(C)(c1ccc(O)cc1)c1ccc(O)cc1
inactive: HGF (gene 3082) | [1] | [2] | [3] | [5] | [6] | [8] | [9]

ClC(Cl)=C(c1ccc(Cl)cc1)c1ccc(Cl)cc1
active: [1] 50 µM
inactive: HGF (gene 3082) | [2] | [3] | [5] | [6] | [8] | [9]

ClC1=C(Cl)[C@]2(Cl)[C@@H]3[C@@H](Cl)[C@H]4O[C@H]4[C@@H]3C1(Cl)C2(Cl)Cl
active: [1] 5.01 µM
inactive: HGF (gene 3082) | [2] | [3] | [5] | [6] | [7] | [9]

O=C(NC(=O)c1c(F)cccc1F)Nc1cc(Cl)c(OC(F)(F)C(F)F)c(Cl)c1
inactive: HGF (gene 3082) | [1] | [2] | [3] | [5] | [6] | [7] | [8]
active: [9] 50 µM
